The source of these data is PMC8384837, “Expanding the binding specificity for RNA recognition by a PUF domain”.

PUM1 PUF domain R3-GRD, sequence (Q14671 828-1176 C935G/Q939D): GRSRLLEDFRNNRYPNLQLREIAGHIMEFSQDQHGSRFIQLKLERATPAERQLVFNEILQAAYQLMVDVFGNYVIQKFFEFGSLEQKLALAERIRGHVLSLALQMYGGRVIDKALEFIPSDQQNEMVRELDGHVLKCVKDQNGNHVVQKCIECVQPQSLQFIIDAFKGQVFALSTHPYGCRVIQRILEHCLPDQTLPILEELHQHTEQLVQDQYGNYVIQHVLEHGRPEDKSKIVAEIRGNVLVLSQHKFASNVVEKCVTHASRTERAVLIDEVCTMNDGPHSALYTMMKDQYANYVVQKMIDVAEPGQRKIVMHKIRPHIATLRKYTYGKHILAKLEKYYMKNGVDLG
PUM1 PUF domain R3-CRT, sequence (Q14671 828-1176 Q939T): as the sequence (Q14671 828-1176 C935G/Q939D) above, with G108C, D112T counted along it

The first assay addresses PUM1 PUF domain R3-CRT (Homo sapiens, UniProt Q14671 828-1176, Q939T). Kind of assay: yeast three-hybrid, YBZ-1, SC-Leu-His + 0.5 mM 3-AT, 4 days. The conditions noted are these: tags: N-Gal4 AD-HA kept; label: inside an RPR1-promoter hybrid RNA with tandem MS2 sites; ssRNA. The method in brief:
(§1)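 Each repeat of the Pumilio-1 PUF domain was randomized at its three base-contacting residues, and these libraries were co-expressed from a centromeric plasmid with matching RNA elements in strain YBZ-1. After four days on SC-Leu (input) or SC-Leu-His + 0.5 mM 3-AT (selection), the repeat regions were PCR-amplified and Illumina-sequenced. The interaction score compares variant frequency between input and selection as a log change, computed in log2 with a pseudocount of 1 for absent variants.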
In the case of “GGCUAGAACUAGUGGAUCCCCCGGCGCCCGGCGGCUCGAGCCCGGGUAAGUGUAAAUAGUCUGCAUGCCGCCGGGCGCCAUGCCUGCAGGUCGACUCUAGAAAACAUG”, the binding signal is 3.85 log2 enrichment (interaction score).

As for “GGCUAGAACUAGUGGAUCCCCCGGCGCCCGGCGGCUCGAGCCCGGGUAAGUGUAAGUAGUCUGCAUGCCGCCGGGCGCCAUGCCUGCAGGUCGACUCUAGAAAACAUG”, the binding signal is 1.54 log2 enrichment (interaction score).

Take “GGCUAGAACUAGUGGAUCCCCCGGCGCCCGGCGGCUCGAGCCCGGGUAAGUGUAAUUAGUCUGCAUGCCGCCGGGCGCCAUGCCUGCAGGUCGACUCUAGAAAACAUG”: the binding signal is 1.12 log2 enrichment (interaction score).

For the next assay, the target named is PUM1 PUF domain R3-GRD (Homo sapiens, UniProt Q14671 828-1176, C935G;Q939D). Described as above. As to conditions: tags: N-Gal4 AD-HA kept; label: inside an RPR1-promoter hybrid RNA with tandem MS2 sites; ssRNA. The method in brief:
as §1
In the case of “GGCUAGAACUAGUGGAUCCCCCGGCGCCCGGCGGCUCGAGCCCGGGUAAGUGUAAAUAGUCUGCAUGCCGCCGGGCGCCAUGCCUGCAGGUCGACUCUAGAAAACAUG”, the binding signal is 4.82 log2 enrichment (interaction score).

As for “GGCUAGAACUAGUGGAUCCCCCGGCGCCCGGCGGCUCGAGCCCGGGUAAGUGUAAGUAGUCUGCAUGCCGCCGGGCGCCAUGCCUGCAGGUCGACUCUAGAAAACAUG”, the binding signal is 6.36 log2 enrichment (interaction score).

Regarding “GGCUAGAACUAGUGGAUCCCCCGGCGCCCGGCGGCUCGAGCCCGGGUAAGUGUAAUUAGUCUGCAUGCCGCCGGGCGCCAUGCCUGCAGGUCGACUCUAGAAAACAUG”, the binding signal was 2.16 log2 enrichment (interaction score).
